High-throughput results: PubChem BioAssay, University of Kansas High Throughput Screening Laboratory
Pf apPOL block – Pf-apPOL DNA polymerase inhibition. Recombinant Pf-apPOL, molecular beacon fluorescence, 1.5 h. inhibition, % at 10 µM. actives 0.25% (n = 210,000). AID 1794808
mHTT CaM bind – disrupts binding of mutant huntingtin to calmodulin; P42858; AlphaScreen His-mHTT/GST-CaM binding, luminescence; inhibition, % at 15 µM; actives 3.6% (n = 190,000);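 note: 0% = both proteins with DMSO and 100% = one protein alone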
* marks the source's active call; other numbers are inactive results; i = inactive; x = not tested or not shown; + = active, no number. The sample as a whole holds a higher share of hits than the screen did. Cut-off read from the data, not from the text of the source: active = inhibition above about 50%; inactive = the rest.

SMILES | Pf apPOL block | mHTT CaM bind
Cc1[nH]nc2c1C(c1ccc(F)cc1F)CC(=O)N2 (centres undefined) | -6 | -3
O=C(Nc1nnc(C2CC(=O)N(c3ccccc3)C2)o1)c1ccccc1F (centres undefined) | -2 | 13
N#CC1=C(N)Oc2n[nH]c(-c3cccc([N+](=O)[O-])c3)c2C1c1ccc(O)cc1 (centres undefined) | 7 | 14
CC(O)CNc1c([N+](=O)[O-])c(=O)n(C)c2ccccc12 (centres undefined) | 70* | -1
COc1ccc(-c2csc(=NCCO)n2-c2ccccc2)cc1 | 2 | 6
COc1cc([N+](=O)[O-])cc2[nH]c(-c3ccccc3)cc12 | -3 | -2
O=C(NCCOc1ccccc1)c1cccc(C(=O)NCCOc2ccccc2)c1 | -6 | 2
O=C(CCN1CCCC1)Nc1ccc(Cl)cc1 | 1 | 3
O=C(CCCSc1ccc(F)cc1)Nc1nccs1 | -1 | -4
O=C(Cn1cccc1)N1CCC(c2nnc(-c3ccco3)s2)CC1 | 21 | -8
Cc1cc(NC(=O)NC(C)(C)C)no1 | x | -6
CCOc1cc(OCC)cc(C(=O)Nc2ccccn2)c1 | 0 | -9
O=C(Nc1ccc(N2CCCN(C(=O)C3CC3)CC2)cc1)c1cc(-c2ccccc2)on1 | -4 | 13
Nc1ccc(OC2=C(Cl)C(=O)c3ccccc3C2=O)cc1 | 2 | x
COc1cc(C2c3sc(=O)[nH]c3SC3C4CCC(C4)C23)ccc1O (centres undefined) | 2 | 57*
O=C1c2cccc(Cl)c2C(=O)c2cccc(Cl)c21 | -4 | 3
COc1cccc(CC(=O)N2CCC(c3nc4ccncc4n3C(C)C)C2)c1 (centres undefined) | 4 | 3
Cc1cccc(-c2nc(C3CCN(C(=O)Cc4cccc(F)c4)CC3)no2)c1 | 0 | 20
O=C(NCc1cccs1)c1ccc2ncnc(N3CCCC3)c2c1 | 20 | 41
c1ccc(-c2nnc(-c3ccccn3)nc2-c2ccccc2)cc1 | -2 | 44
Cn1cc2c3c(cccc31)CN(C(=O)C1CCCC1)CC2 | -4 | 39
O=C(c1ccc(F)c(Cl)c1)N1CCC(n2c(-c3ccco3)nc3cccnc32)C1 (centres undefined) | -3 | 98*
Cc1cc([N+](=O)[O-])nn1CC(=O)Nc1cc(Oc2cccnc2)cc([N+](=O)[O-])c1 | -10 | 14
COc1ccc(-c2csc(/C(C#N)=C/C=C/c3ccccc3)n2)cc1 | -3 | -38
CCCC1=NN(c2nc3ccccc3s2)C(=O)/C1=C/N(C)C | -16 | -2
SMILES | Pf apPOL block | mHTT CaM bind
N#CC1=C(N)C(C#N)(C#N)C(c2ccccc2I)C2CCCC=C12 (centres undefined) | -3 | 11
Cc1cc(OCC(=O)N2N=C(c3ccccc3)CC2(O)C(F)(F)F)ccc1Cl (centres undefined) | -12 | 100*
Clc1ccc(Cn2cnc(Cl)c2Cl)cc1Cl | -6 | 73*
COc1ccccc1-n1ncc2c(=O)[nH]c(SCC(=O)OCc3ccccc3)nc21 | -4 | -6
O=CNc1nc(C2COc3ccccc3O2)cs1 (centres undefined) | -6 | 1
Cc1ccc(C(=O)NCCN2Cc3ccccc3C2=O)cc1 | 0 | -1
Cc1ccc(Sc2c(C)nn(S(=O)(=O)c3ccccc3[N+](=O)[O-])c2C)cc1 | 1 | 50*
Cc1ccc(S(=O)(=O)N(CC(=O)Nc2ccccc2F)c2ccccc2C)cc1 | -5 | 82*
O=C(Nc1ccc(Cl)cc1)c1cc(S(=O)(=O)NCc2ccccc2Cl)ccc1F | 84* | 5
CCOc1cc(/C=C2/C(=O)ON=C2C)ccc1OCc1cccc(F)c1 | 2 | 93*
COc1ccccc1N(C)S(=O)(=O)c1ccc(Cl)cc1 | -1 | -26
O=C(Cn1nc2c(c1NC(=O)c1cnccn1)CSC2)NCc1ccco1 | -20 | 85*
CC1(c2ccc(Br)cc2)NC(=O)CS1 (centres undefined) | -6 | 85*
COCCn1cc2c3c(cccc31)CN(C(=O)Cc1ccc(Cl)cc1)CC2 | -2 | 81*
NC(=NOC(=O)c1cc(-c2ccccc2)c(C(F)(F)F)s1)c1ccc(Cl)cc1Cl | -7 | x
COc1cccc(-n2ccnc2N2CCN(C(=O)c3ccc(F)c(F)c3)CC2)c1 | 18 | 54*
Cn1nc(C(=O)NCc2ccc(Cl)cc2)c2c1CCN(C(=O)c1ccco1)C2 | 5 | 5
CCN(CC)C(=O)C1CCCN(c2ccc([N+](=O)[O-])cc2C=O)C1 (centres undefined) | 0 | 70*
Cc1ccc(N2C(=O)C(N3C(=O)c4ccc([N+](=O)[O-])cc4C3=O)C2c2cccs2)cc1F (centres undefined) | -5 | 4
O=C(Cn1nnc2ccccc2c1=O)N1CCN(c2ccc(F)cc2)CC1 | -9 | 9
Cc1cc(NC(=O)C(=O)NCC(c2ccc(F)cc2)N(C)C)no1 (centres undefined) | -7 | 1
